Inconclusive results are not listed. The source made the active and inactive calls. Unless noted, the call rests on the fitted dose curve.
Experiments:
[1] = Nuclear factor erythroid 2-related factor 2/antioxidant responsive element (Nrf2/ARE) small molecule agonists: qHTS cell viability counter screen in human keratinocytes (AID 1919968; active means well fitted curve in the direction sought with a large enough effect in the repeat runs; an effect the other way counts as inactive or inconclusive; further: nearly all actives have a fitted effect of over 55% in size; further: potency means the concentration at half of the fitted maximal effect)
Summary of the method: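 After a 5 h attachment period, ARE-reporter keratinocytes were dosed with compounds in DMSO and then cultured 23 h at 37 C. Cell viability came from CellTiter-Fluor signal read after a further 1 h.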

[2] = Nuclear factor erythroid 2-related factor 2/antioxidant responsive element (Nrf2/ARE) small molecule agonists: luciferase reporter gene qHTS assay in human keratinocytes (AID 1919969); further: nearly all actives have a fitted effect of over 35% in size; further: potency means the concentration at half of the fitted maximal effect
[3] = G protein-coupled receptor (GPCR) small molecule agonists, calcium flux assay: HEK293 wild type cell line counter screen (AID 1920065)
Summary of the method: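 Calcium-sensitive dye, loaded 1 h at 37 C into cells cultured 18 h, reports compound-evoked calcium release as fluorescence (Ex/Em 480/540), measured over 3 min. Agonist mode; 15-point titrations, triplicate.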

[4] = p53 small molecule agonists, cell-based qHTS assay with human liver microsomes (AID 1963577)
Summary of the method: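 p53RE-bla reporter cells were pre-incubated 5 h at 37 C, then treated with compounds plus human liver microsomes (0.5 mg/mL final) and NADPH (0.5 mg/mL final) for 16 h at 37 C. Beta-lactamase activity was read by LiveBLAzer fluorescence after 2 h at room temperature.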

[5] = p53 small molecule agonists, cell-based qHTS assay with rat liver microsomes (AID 1963578)
Summary of the method: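 p53RE-bla cells were exposed to compounds together with rat liver microsomes (0.5 mg/mL final) and NADPH (0.5 mg/mL final) for 16 h at 37 C, then read by LiveBLAzer beta-lactamase fluorescence after 2 h at room temperature.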

[6] = p53 small molecule agonists, cell-based qHTS assay with human liver microsomes: qHTS cell viability counter screen (AID 1963579); further: nearly all actives have a fitted effect of over 45% in size; further: potency means the concentration at half of the fitted maximal effect
Summary of the method: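 p53RE-bla cells (4,000/well) were pre-incubated 5 h at 37 C, then given compounds in DMSO plus human liver microsomes (0.5 mg/mL final) and NADPH (0.5 mg/mL final) for 16 h at 37 C. Viability was read by CellTiter-Glo luminescence.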

[7] = p53 small molecule agonists, cell-based qHTS assay with rat liver microsomes: qHTS cell viability counter screen (AID 1963580); further: nearly all actives have a fitted effect of over 45% in size
Summary of the method: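 HCT-116 p53RE-bla, 4,000 cells/well, 5 h pre-incubation; cpd + rat liver microsomes 0.5 mg/mL + NADPH 0.5 mg/mL (final); 16 h, 37 C; CellTiter-Glo, 30 min RT; luminescence.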

[8] = p53 small molecule agonists, cell-based qHTS assay: qHTS cell viability counter screen (AID 1963581); further: nearly all actives have a fitted effect of over 45% in size; further: potency means the concentration at half of the fitted maximal effect
Summary of the method: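 Following 5 h attachment, HCT-116 p53RE-bla cells took up compound for 16 h at 37 C; the reporter was read with B/G FRET substrate (2 h RT), and viability then via CellTiter-Glo ATP luminescence.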

[9] = p53 small molecule agonists, cell-based qHTS assay (AID 1963582; active means well fitted activation curve with a large enough effect in the signal ratio in the repeat runs, not every such curve was filed as active; the % refers to the signal ratio)
Summary of the method: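 In this cell-based concentration-response screen, a p53 response element drives beta-lactamase; cells received DMSO-borne compounds after 5 h culture and were incubated a further 16 h before FRET substrate development.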

[10] = target: Muscarinic acetylcholine receptor M1 (Homo sapiens) (UniProt P11229); assay: Cholinergic receptor muscarinic 1 (CHRM1) small molecule antagonists, cell-based qHTS assay (AID 1963588); further: nearly all actives have a fitted effect of over 40% in size
Summary of the method: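 CHRM1-CHO calcium-flux assay, antagonist mode. Cells were seeded 18 h, dye-loaded 1 h at 37 C and given compound for 5 min at RT, then acetylcholine was added at 50nM. FDSS fluorescence was read 3 min; 15 concentrations, three runs.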

[11] = cAMP Responsive Elements (CRE) small molecule agonists, cell-based qHTS assay (AID 1963590)
Summary of the method: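 A CRE-responsive beta-lactamase reporter in HEK 293T cells was used. Treatment ran 3 h at 37 C; detection used LiveBLAzer B/G FRET substrate for 2 h at room temperature.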

[12] = cAMP Responsive Elements (CRE) small molecule antagonists, cell-based qHTS assay (AID 1963591; active means well fitted inhibition curve with a large enough effect in the signal ratio in the repeat runs, not every such curve was filed as active; the % refers to the signal ratio)
Summary of the method: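 HEK293T cells carrying a CRE-driven beta-lactamase reporter receive compound and NKH477 (0.25 uM final) for 3 h. Fluorescence from LiveBLAzer B/G FRET substrate is read after 2 h at room temperature.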

[13] = target: Beta-2 adrenergic receptor (Homo sapiens) (UniProt P07550); assay: Adrenergic beta2 receptor (ADRB2) small molecule antagonists, cell-based qHTS assay (AID 1963592); further: series mostly up to about 92 µM; nearly all actives have a fitted effect of over 50% in size
Summary of the method: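 Cells (CHO, stable ADRB2 overexpression) incubated 18-20hr at 37C; compounds added from DMSO; agonist mix (1nM isoproterenol, 100uM IBMX, 25uM Ro-20-1724) added; 0.5hr RT; d2-cAMP and anti-cAMP-cryptate added; 1hr RT; 665/615 nm read.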

[14] = target: Beta-2 adrenergic receptor (Homo sapiens) (UniProt P07550); assay: Adrenergic beta2 receptor (ADRB2) small molecule agonists, cell-based qHTS assay (AID 1963593);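 further: CHO cells stably overexpressing human ADRB2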
Summary of the method: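 CHO cells stably over-expressing ADRB2 were plated overnight at 37C, then dosed with compounds plus a stimulation mix containing 100uM IBMX and 25uM Ro-20-1724 for 0.5hr at room temperature. cAMP was measured by HTRF competition, 1hr.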

[15] = target: D(2) dopamine receptor (Homo sapiens) (UniProt P14416); assay: Dopamine D2 receptor (DRD2) small molecule agonists, cell-based qHTS assay (AID 1963594); further: nearly all actives have a fitted effect of over 35% in size
Summary of the method: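 cAMP accumulation in DRD2-HEK293 cells measured by HTRF after 1 h detection; compounds added 10 min before NKH477 (200nM […]) forskolin-analogue stimulation, 30 min at room temperature, with Ro20-1724 present at 0.1 mM final.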

[16] = target: KiSS-1 receptor (Homo sapiens) (UniProt Q969F8); assay: Human kisspeptin (KISS1R) small molecule agonists, calcium flux assay in KISS1R-HEK293 cells (AID 1920064; active means well fitted curve in the direction sought with a large enough effect in the repeat runs; an effect the other way counts as inactive or inconclusive)
Summary of the method: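 Kinetic calcium assay, 1 s sampling over 3 min at Ex/Em 480/540, in HEK293 cells engineered with human KISS1R; compounds delivered in DMSO after 1 h dye loading.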

[17] = target: 5-hydroxytryptamine receptor 2A (Homo sapiens) (UniProt P28223); assay: 5-hydroxytryptamine receptor 2A (HTR2A) small molecule antagonists, cell-based qHTS assay (AID 1963586); further: nearly all actives have a fitted effect of over 45% in size; further: potency means the concentration at half of the fitted maximal effect
Summary of the method: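 Antagonist-mode intracellular calcium assay: DOI (4 nM) added after 5 min compound pre-incubation at room temperature to dye-loaded HTR2A-CHO cells. Fluorescence followed for 3 min, sampled every second.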

[18] = target: 5-hydroxytryptamine receptor 2A (Homo sapiens) (UniProt P28223); assay: 5-hydroxytryptamine receptor 2A (HTR2A) small molecule agonists, cell-based qHTS assay (AID 1963587); further: nearly all actives have a fitted effect of over 30% in size; further: potency means the concentration at half of the fitted maximal effect
Summary of the method: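 Kinetic calcium-flux fluorescence (2 min, 1 sec intervals) after compound addition in agonist mode. HTR2A-CHO cells were cultured 18 h, then dye-loaded 1 h at 37 C.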

[19] = target: Muscarinic acetylcholine receptor M1 (Homo sapiens) (UniProt P11229); assay: Cholinergic receptor muscarinic 1 (CHRM1) small molecule agonists, cell-based qHTS assay (AID 1963589); further: nearly all actives have a fitted effect of over 35% in size
Summary of the method: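 Measures agonist-induced intracellular calcium rise. Stable human CHRM1 CHO line, 1 h dye load at 37 C, compounds from DMSO, kinetic fluorescence read.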

[20] = target: D(2) dopamine receptor (Homo sapiens) (UniProt P14416); assay: Dopamine D2 receptor (DRD2) small molecule antagonists, cell-based qHTS assay (AID 1963595; active means well fitted inhibition curve with a large enough effect in the signal ratio in the repeat runs, with a control signal flat; the % refers to the signal ratio)
Summary of the method: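 Human DRD2 antagonist qHTS measuring cAMP by HTRF. The cells are exposed to compound for 10 min, then to NKH477 (200 nM) and quinpirole (12 nM) for 30 min at RT, with Ro20-1724 (0.1 mM) present throughout.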

Measured: Potency

Muscarinic acetylcholine receptor M1 (Homo sapiens), sequence (P11229 whole entry, looked up): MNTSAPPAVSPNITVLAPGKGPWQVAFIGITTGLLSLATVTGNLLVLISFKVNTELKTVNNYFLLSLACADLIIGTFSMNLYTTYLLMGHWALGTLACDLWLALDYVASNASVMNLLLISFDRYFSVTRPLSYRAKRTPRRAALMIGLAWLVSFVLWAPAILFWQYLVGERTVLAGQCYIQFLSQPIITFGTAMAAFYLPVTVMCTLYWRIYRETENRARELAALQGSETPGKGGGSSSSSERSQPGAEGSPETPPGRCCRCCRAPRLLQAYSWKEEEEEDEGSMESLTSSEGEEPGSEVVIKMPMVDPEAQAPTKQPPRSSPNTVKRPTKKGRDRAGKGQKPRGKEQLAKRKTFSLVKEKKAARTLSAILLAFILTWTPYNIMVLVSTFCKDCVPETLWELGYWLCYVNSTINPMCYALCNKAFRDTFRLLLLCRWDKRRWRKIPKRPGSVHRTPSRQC
Beta-2 adrenergic receptor (Homo sapiens), sequence (P07550 whole entry, looked up): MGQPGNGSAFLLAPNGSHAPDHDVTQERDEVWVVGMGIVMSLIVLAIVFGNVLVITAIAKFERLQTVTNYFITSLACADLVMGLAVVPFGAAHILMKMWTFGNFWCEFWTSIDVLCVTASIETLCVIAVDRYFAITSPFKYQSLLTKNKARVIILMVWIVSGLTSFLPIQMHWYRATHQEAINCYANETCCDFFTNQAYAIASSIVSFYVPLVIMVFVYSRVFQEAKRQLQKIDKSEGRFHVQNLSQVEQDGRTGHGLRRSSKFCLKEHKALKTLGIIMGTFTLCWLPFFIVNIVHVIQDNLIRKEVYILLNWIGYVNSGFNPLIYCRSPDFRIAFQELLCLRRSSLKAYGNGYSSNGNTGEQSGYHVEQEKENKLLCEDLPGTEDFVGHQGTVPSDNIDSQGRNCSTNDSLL
D(2) dopamine receptor (Homo sapiens), sequence (P14416 whole entry, looked up): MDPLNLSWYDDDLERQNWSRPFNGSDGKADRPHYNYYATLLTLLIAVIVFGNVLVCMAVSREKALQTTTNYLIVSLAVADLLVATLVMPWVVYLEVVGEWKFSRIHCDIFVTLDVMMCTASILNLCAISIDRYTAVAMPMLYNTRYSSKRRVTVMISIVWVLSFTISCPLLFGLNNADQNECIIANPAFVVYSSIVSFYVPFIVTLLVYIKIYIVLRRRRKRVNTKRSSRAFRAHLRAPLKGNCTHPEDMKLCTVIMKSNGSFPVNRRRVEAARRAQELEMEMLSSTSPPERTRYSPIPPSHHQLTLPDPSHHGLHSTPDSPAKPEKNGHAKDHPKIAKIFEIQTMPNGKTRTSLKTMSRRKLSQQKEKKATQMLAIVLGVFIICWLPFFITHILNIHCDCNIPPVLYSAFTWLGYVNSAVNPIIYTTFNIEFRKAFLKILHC
5-hydroxytryptamine receptor 2A (Homo sapiens), sequence (P28223 whole entry, looked up): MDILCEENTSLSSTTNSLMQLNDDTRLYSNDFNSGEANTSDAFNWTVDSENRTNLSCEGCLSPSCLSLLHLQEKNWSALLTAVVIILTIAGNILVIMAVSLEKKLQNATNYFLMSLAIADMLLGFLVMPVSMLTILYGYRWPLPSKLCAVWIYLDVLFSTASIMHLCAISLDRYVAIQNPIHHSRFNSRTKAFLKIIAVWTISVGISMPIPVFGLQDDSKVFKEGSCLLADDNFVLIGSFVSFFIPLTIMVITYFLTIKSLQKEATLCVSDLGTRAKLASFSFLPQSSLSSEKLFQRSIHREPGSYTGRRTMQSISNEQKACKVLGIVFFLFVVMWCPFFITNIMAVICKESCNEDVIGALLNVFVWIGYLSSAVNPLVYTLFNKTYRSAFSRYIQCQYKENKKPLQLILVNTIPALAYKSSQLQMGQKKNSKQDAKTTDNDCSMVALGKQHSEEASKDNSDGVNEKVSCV
KiSS-1 receptor (Homo sapiens), sequence (Q969F8 whole entry, looked up): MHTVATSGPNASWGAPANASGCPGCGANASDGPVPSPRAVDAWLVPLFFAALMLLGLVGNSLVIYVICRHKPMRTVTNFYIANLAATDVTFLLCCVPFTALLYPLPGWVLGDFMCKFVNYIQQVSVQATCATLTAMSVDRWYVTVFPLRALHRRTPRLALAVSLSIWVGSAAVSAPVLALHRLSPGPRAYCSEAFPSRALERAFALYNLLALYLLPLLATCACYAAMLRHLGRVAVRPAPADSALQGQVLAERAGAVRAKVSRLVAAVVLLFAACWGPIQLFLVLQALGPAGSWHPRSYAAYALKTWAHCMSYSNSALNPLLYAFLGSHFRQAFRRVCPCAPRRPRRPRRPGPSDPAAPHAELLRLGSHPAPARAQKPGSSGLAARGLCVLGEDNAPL

O=C(Cl)c1ccc(Cl)cc1Cl
not listed: [16] | [17] | [18] | [19] | [20]
inactive: all other assays above

N#CCCCC(C#N)CCC#N (stereo unspecified)
not listed: [2] | [15]
inactive: all other assays above

C=CC(=O)[O-].C=CC(=O)[O-].[Zn+2]
not listed: [4] | [5] | [6] | [13] | [16] | [17]
inactive: all other assays above

Cc1c(Nc2ncccc2C(=O)O)cccc1C(F)(F)F
not listed: [2] | [14]
inactive: all other assays above

COC(C)(C)CC(C)=O
not listed: [2] | [20]
inactive: all other assays above

Cc1cccc2c1cc1ccc3cccc4ccc2c1c34
not listed: [3] | [4] | [5] | [9] | [11] | [12] | [19]
inactive: all other assays above

CC1=CCC(C(C)C)C=C1 (stereo unspecified)
not listed: [2] | [15]
inactive: all other assays above

CC(C)Cc1ccc(CC(=O)O)cc1
not listed: [2]
inactive: all other assays above

Cc1cc2c(C(C)C)c(O)c(O)c(C=O)c2c(O)c1-c1c(C)cc2c(C(C)C)c(O)c(O)c(C=O)c2c1O
active: [1] 10.6 µM | [6] 17.8 µM | [8] 11.2 µM
inactive: [2] | [4] | [5] | [10] | [19] | [13] | [15]

COc1ccnc2c1CCCCC2S(=O)c1nc2ccccc2[nH]1 (stereo unspecified)
not listed: [2] | [20]
inactive: all other assays above

CCCCCCCCCCCCCCCBr
not listed: [2] | [14]
inactive: all other assays above

CCCCCC(CO)CCC (stereo unspecified)
not listed: [2]
inactive: all other assays above

COCC(=O)O[C@]1(CCN(C)CCCc2nc3ccccc3[nH]2)CCc2cc(F)ccc2[C@@H]1C(C)C
active: [1] 23.7 µM | [17] 5.16 µM
not listed: [8] | [9] | [11] | [12] | [14] | [16]
inactive: all other assays above

Sc1nc(S)nc(S)n1
not listed: [2]
inactive: all other assays above

CCCCC1C(=O)N(c2ccccc2)N(c2ccc(O)cc2)C1=O (stereo unspecified)
active: [1] 21.1 µM | [2] 10.6 µM
not listed: [3] | [4] | [9] | [11] | [12] | [14] | [20]
inactive: all other assays above

CN1C[C@H]2c3ccccc3Oc3ccc(Cl)cc3[C@@H]2C1
active: [18] 23.9 µM
not listed: [3] | [4] | [9] | [10] | [13] | [14] | [15] | [20]
inactive: all other assays above

C[C@@H](NCCCc1cccc(C(F)(F)F)c1)c1cccc2ccccc12
active: [1] 29.8 µM | [18] 23.9 µM
inactive: [2] | [3] | [4] | [5] | [6] | [7] | [9] | [10] | [15]

Cc1ccc([N+](=O)[O-])cc1Cl
not listed: [2] | [14]
inactive: all other assays above

Oc1ccccc1-c1nnco1
not listed: [2] | [14]
inactive: all other assays above

CC(C)(C)CC(C)(C)c1ccc(OCCO)cc1
not listed: [9] | [10] | [11] | [12] | [14] | [16] | [17] | [18]
inactive: all other assays above

CCCCCC
not listed: [2]
inactive: all other assays above

C=Cc1ccc(OC(C)=O)cc1
not listed: [2] | [15]
inactive: all other assays above

CCCCOC(=O)CO
not listed: [2] | [15]
inactive: all other assays above

Cc1c(C(=O)O)cccc1[N+](=O)[O-]
active: [6] 23.3 µM
not listed: [2] | [14]
inactive: all other assays above

Cc1ccc2ccc(Cl)cc2n1
not listed: [2] | [14]
inactive: all other assays above

From PubChem BioAssay (Tox21)
